Test results as given in PubChem BioAssay AID1159580 (chemical genetic matrix, 2015).
In all, about 5,500 compounds went through this assay and about 2,000 (36%) were called active. Roughly 18% stayed inconclusive and do not appear here. Rule as the data show it: active = normalized growth mostly below about 0.91 (no sharp cut-off); inconclusive = no clear call, values can overlap the other calls; inactive = mostly above about 0.92. Some of the results follow.

Test: chemical genetic growth profiling, strain panel (AID 1159580);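 also: tested at 20 µM; growth read once vehicle control cultures reached saturation at 30 °C; 1 = growth at the plate median or of vehicle wells; lower values mean less growth of the strain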
Settings: S. cerevisiae deletion strains, growth OD

Measured: normalized growth

Oc1c(Cl)cc(Cl)cc1/C=N\NC(=S)Nc1cc(C(F)(F)F)cc(C(F)(F)F)c1
active: locus YAR019C, strain CDC15, active compounds read low 0.815 | locus YBL105C, strain PKC1, active compounds read low 0.899 | locus YBR135W, strain CKS1, active compounds read low 0.884 | locus YBR136W, strain MEC1, active compounds read low 0.888 | locus YBR160W, strain CDC28, active compounds read low 0.893 | locus YDL017W, strain CDC7, active compounds read low 0.889 | locus YDL028C, strain MPS1, active compounds read low 0.878 | locus YDL108W, strain KIN28, active compounds read low 0.88 | locus YDL132W, strain cdc53, active compounds read low 0.811 | locus YDL214C, strain PRR2, active compounds read low 0.179 | locus YDR052C, strain DBF4, active compounds read low 0.894 | locus YDR054C, strain cdc34, active compounds read low 0.491 | locus YDR226W, strain ADK1, active compounds read low 0.886 | locus YDR477W, strain SNF1, active compounds read low 0.285 | locus YER123W, strain YCK3, active compounds read low 0.158 | locus YER133W, strain GLC7, active compounds read low 0.338 | locus YFL009W, strain cdc4, active compounds read low 0.611 | locus YFL029C, strain CAK1, active compounds read low 0.784 | locus YFR003C, strain YPI1, active compounds read low 0.853 | locus YFR019W, strain FAB1, active compounds read low 0.111 | locus YFR028C, strain CDC14, active compounds read low 0.857 | locus YGR040W, strain KSS1, active compounds read low 0.35 | locus YGR052W, strain FMP48, active compounds read low 0.132 | locus YGR092W, strain DBF2, active compounds read low 0.0943 | locus YHR030C, strain SLT2, active compounds read low 0.126 | locus YHR079C, strain IRE1, active compounds read low 0.103 | locus YHR082C, strain KSP1, active compounds read low 0.151 | locus YHR205W, strain SCH9, active compounds read low 0.121 | locus YIL147C, strain SLN1, active compounds read low 0.887 | locus YJL095W, strain BCK1, active compounds read low 0.136 | locus YJL157C, strain FAR1, active compounds read low 0.128 | locus YJR016C, strain ILV3, active compounds read low 0.722 | locus YJR066W, strain TOR1 (second series), active compounds read low 0.118 | locus YJR066W, strain TOR1, active compounds read low 0.119 | locus YKL048C, strain ELM1, active compounds read low 0.166 | locus YKL067W, strain YNK1, active compounds read low 0.137 | locus YKL101W, strain HSL1, active compounds read low 0.12 | locus YKL193C, strain SDS22, active compounds read low 0.858 | locus YKL203C, strain TOR2, active compounds read low 0.132 | locus YLR113W, strain HOG1, active compounds read low 0.171 | locus YLR133W, strain CKI1, active compounds read low 0.12 | locus YLR403W, strain SFP1, active compounds read low 0.159 | locus YML070W, strain DAK1, active compounds read low 0.116 | locus YMR001C, strain CDC5, active compounds read low 0.805 | locus YMR205C, strain PFK2 (second series), active compounds read low 0.157 | locus YMR277W, strain FCP1, active compounds read low 0.811 | locus YNL006W, strain LST8, active compounds read low 0.673 | locus YNL020C, strain ARK1, active compounds read low 0.117 | locus YNL161W, strain CBK1, active compounds read low 0.789 | locus YNL183C, strain NPR1, active compounds read low 0.245 | locus YNL207W, strain RIO2, active compounds read low 0.858 | locus YNL222W, strain SSU72, active compounds read low 0.885 | locus YNL307C, strain MCK1 (second series), active compounds read low 0.114 | locus YOL078W, strain AVO1, active compounds read low 0.856 | locus YOL136C, strain PFK27, active compounds read low 0.139 | locus YOR061W, strain CKA2, active compounds read low 0.114 | locus YOR119C, strain RIO1, active compounds read low 0.217 | locus YOR231W, strain MKK1, active compounds read low 0.128 | locus YOR329C, strain SCD5, active compounds read low 0.56 | locus YPL031C, strain PHO85, active compounds read low 0.163 | locus YPL153C, strain RAD53, active compounds read low 0.171 | locus YPL204W, strain HRR25, active compounds read low 0.121 | locus YPL209C, strain IPL1, active compounds read low 0.891 | locus YPL256C, strain CLN2, active compounds read low 0.158 | locus YPR025C, strain CCL1, active compounds read low 0.893 | strain NNK1, active compounds read low 0.272 | strain TSCII, active compounds read low 0.621
inactive: locus YDL101C, strain DUN1, active compounds read low 0.922 | locus YJL128C, strain PBS2, active compounds read low 0.905 | locus YPR106W, strain ISR1, active compounds read low 0.922 | locus YPR111W, strain DBF20, active compounds read low 0.905
